A selection: hits, their analogues and other compounds. The true share with any hit is near 4.1%.
BoNT-F LC inh: inhibitors of Botulinum neurotoxin F light chain protease | Multiplex microsphere protease cleavage assay, flow cytometry | inhibition, % at 10 µM | AID 588497 | 360,000 compounds, 0.22% hits; in the data active = inhibition above about 35%, passing the limit was not always enough; inconclusive = no clear call, values can overlap the other calls
MazEF act: MazEF (E. coli) toxin RNase activation; P0AE70; activation, % at 20 µM; FAM/BHQ RNA-DNA oligo cleavage fluorescence, 5 h; 350,000 compounds, 0.32% hits; in the data active = activation above about 50%
Target sequence (P0AE70 whole entry, looked up): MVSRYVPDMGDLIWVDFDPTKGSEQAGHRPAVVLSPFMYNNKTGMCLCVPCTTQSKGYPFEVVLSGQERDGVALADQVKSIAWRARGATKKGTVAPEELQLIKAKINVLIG
Anthrax LF prot: anthrax lethal factor protease inhibition; AID 588501; inhibition, % at 10 µM; 360,000 compounds, 0.12% hits; multiplex microsphere protease cleavage assay, LF; P15917
Autofluor counter: compound fluorescence in toxin protease inhibitor counterscreen. compound autofluorescence counterscreen, microsphere flow cytometry; stronger effect = higher value. fluorescence intensity (test concentration not listed). 360,000 compounds, 3.1% hits. AID 624483; in the data active = fluorescence intensity above about 16000; inconclusive = no clear call, values can overlap the other calls
DUSP3 inh: inhibitors of human VHR1 phosphatase (DUSP3); inhibition, % at 13.3 µM; 290,000 compounds, 0.52% hits; P51452; recombinant VHR phosphatase, pNPP absorbance; in the data active = inhibition above about 50%
Target sequence (P51452 whole entry, looked up): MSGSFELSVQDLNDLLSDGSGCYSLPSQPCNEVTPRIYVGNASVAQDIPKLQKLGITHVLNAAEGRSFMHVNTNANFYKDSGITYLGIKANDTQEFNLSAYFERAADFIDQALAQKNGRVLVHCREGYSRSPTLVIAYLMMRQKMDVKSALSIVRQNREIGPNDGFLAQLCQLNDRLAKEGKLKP
BoNT A protease: BoNT A light chain protease inhibition; multiplex microsphere protease substrate cleavage, flow cytometry; inhibition, % at 10 µM; 360,000 compounds, 0.17% hits
Each line names hits and unclear results; the compound was inactive in the other large screens. Rule as the data show it, unless noted: active = inhibition above about 30%; inconclusive = no clear call, values can overlap the other calls; inactive = below that.

Cc1ccc2c(c1)CCCN2C(=O)c1cc(C)c(C)s1	none (no result: DUSP3 inh)
CNC(=O)c1ccc(CN(C)CC(=O)Nc2ccccc2C(=O)NC2CC2)cc1	none (no result: DUSP3 inh)
CCOc1ccc(N2C(=O)CC(/C=C3/N(C)c4ccccc4C3(C)C)C2=O)cc1 (stereo not drawn)	none
COc1ccc(CNC(=O)[C@H](C)NC(=O)C2CCN(S(=O)(=O)c3ccc(C)cc3)CC2)cc1	Autofluor counter 18265, BoNT A protease inconclusive
CCc1ccccc1NC(=O)C1CC(c2ccc(F)cc2)=NO1 (stereo not drawn)	none
Cc1ccccc1/C=N/Nc1ccnc2cc(Cl)ccc12	none
CCCCn1c(O)c(C(CC)=NCc2cc(OC)cc(OC)c2)c(=O)[nH]c1=O	Autofluor counter 22230
COc1cccc(OC)c1C(=O)NC(C)C12CC3CC(CC(C3)C1)C2 (stereo not drawn)	BoNT-F LC inh 35.0
Cn1ncc(Cl)c1C(=O)Nc1cccc(Cl)c1	none
Cc1ccc(NC(=O)NC(=O)CSc2nnnn2C)c(C)c1	Autofluor counter 20545
COc1ccccc1OCCNC(=O)c1ccc2c(c1)CCC2	none
c1ccc(-c2nc3ccccc3nc2-c2ccccn2)nc1	Autofluor counter 22188
COc1ccc(Br)cc1/C=C/c1ccc2cccc(O)c2n1	DUSP3 inh 57
Cc1ccccc1NC(=O)Cc1nnc(SCC(=O)c2ccc(Br)cc2)n1C	Autofluor counter 18692, BoNT A protease inconclusive
CCCCN1CC(COCc2ccccc2)Oc2cccc(Oc3ccc(C)cc3)c2S1(=O)=O (stereo not drawn)	none (no result: DUSP3 inh)
COC(=O)C(Nc1ccccc1Cl)(c1cc(C)c(O)c(C)c1)C(F)(F)F (stereo not drawn)	none
COc1ccc(-c2cc3ccccc3[nH]2)cc1	none
Cc1ccccc1NC(=S)NC(=O)CCc1ccccc1	Autofluor counter 19923
Cc1onc(-c2ccccc2)c1C(=O)Nc1cccnc1	none
O=C(c1cccc(Br)c1)c1cn(-c2ccccc2)nc1C(=O)c1ccccc1	Autofluor counter 24853, BoNT A protease inconclusive
CCCN(CCC)C(=O)CC(c1ccccc1)c1cc(Br)ccc1O (stereo not drawn)	Autofluor counter 22655
O=c1cc(CN2CCN(C/C=C/c3ccccc3)CC2)c2cc(O)c(-c3ccccc3)cc2o1	none
Cc1ccc2nc(NC(=O)CCNS(=O)(=O)c3ccc(Br)s3)sc2c1	Autofluor counter 23058
Cc1onc(-c2ccccc2Cl)c1C(=O)N1CC(C)OC(C)C1 (stereo not drawn)	Autofluor counter 23411, BoNT A protease inconclusive
O=C(CC[C@H]1O[C@@H](n2ccc(=O)[nH]c2=O)[C@H](O)[C@@H]1O)NCCc1c[nH]c2ccccc12	none (no result: MazEF act, DUSP3 inh)
Cc1cccc(NC(=O)c2ccc(Cn3cc(C(F)(F)F)ccc3=O)cc2)c1	Autofluor counter 16900
CCc1cc(C(=O)Nc2cc(S(=O)(=O)N3CCOCC3)ccc2N2CCN(CC)CC2)sc1C	none (no result: BoNT-F LC inh, Anthrax LF prot, Autofluor counter, DUSP3 inh, BoNT A protease)
COc1ccc(N2CCN(C(=O)C3CCN(S(=O)(=O)c4cccs4)CC3)CC2)cc1	none
C=CCNC(=O)CCCCCNS(=O)(=O)c1ccc(OC)cc1	Autofluor counter 23119
COc1cc(/C=C/C(=O)OCC(=O)c2ccc[nH]2)ccc1O	none (no result: DUSP3 inh)
COc1ccc(S(=O)(=O)N2CCCCC2)cc1NC(=O)CN(Cc1ccco1)Cc1ccco1	none (no result: DUSP3 inh)
COc1cc(C(=O)NCC(c2ccco2)N2CCCC2)ccc1OCc1c(C)noc1C (stereo not drawn)	Autofluor counter 23986
O=C(Nc1ccc(S(=O)(=O)NCc2ccccc2)cc1)c1ccccc1[N+](=O)[O-]	MazEF act 116
COc1ccc(C2c3ccc4ccccc4c3Oc3ncn(CCCN(C)C)c(=N)c32)cc1 (stereo not drawn)	MazEF act 50
CCOc1ccc2[nH]c(=O)c(C(c3nnnn3C3CCCCC3)N3CCN(CC)CC3)cc2c1 (stereo not drawn)	Autofluor counter 21002, BoNT A protease inconclusive
CCN(CC)c1ccc(/C=C/[N+](=O)[O-])cc1	Anthrax LF prot 35, BoNT A protease 66
O=S1(=O)CCN(c2ccccc2CC(c2c[nH]c3ccccc23)c2c[nH]c3ccccc23)CC1	none (no result: DUSP3 inh)
CCn1c(C)nc2cc(C(=O)NNS(=O)(=O)c3c(C)c(C)cc(C)c3C)ccc21	Autofluor counter 24040
CCOC(=O)C1CCN(CC(O)COc2ccc(S(=O)(=O)N3CCCC3)cc2[N+](=O)[O-])CC1 (stereo not drawn)	none (no result: DUSP3 inh)
O=C(C1CCN(c2ccc(N3CCOCC3)nn2)CC1)N1CCN(c2ccc(F)cc2)CC1	Autofluor counter 22313
CCCN1C(=O)CN(C2CCCCCC2)C(=O)C1c1ccc(C)cc1 (stereo not drawn)	Autofluor counter 23066
CC1CC(C)CN(C(=O)Cn2c(=O)n(CCCCC(=O)NC3CCCC3)c(=O)c3ccccc32)C1 (stereo not drawn)	BoNT-F LC inh 36.9
Cc1[nH]n(-c2ccccc2)c(=O)c1C=Nc1cccc(F)c1	none
Cc1ccc(S(=O)(=O)/C(C#N)=C/c2c(N3CCC(C(N)=O)CC3)nc3c(C)cccn3c2=O)cc1	none
Cc1cc(C)c(OCCN2C(=O)NC(C)(C)C2=O)c(Cl)c1	Autofluor counter 22616
O=C(CO)N/N=C/c1ccc(Cl)cc1	none
COc1ccc(CCC(=O)Nc2nccs2)cc1OC	none
CCC(C)(C)NC(=O)C(c1ccc(O)cc1)N(CCOC)C(=O)CCC(=O)Nc1nccs1 (stereo not drawn)	MazEF act 235
CCC1CCCCN1CCCNC(=O)c1ccc2c(c1)NC(=O)CS2 (stereo not drawn)	DUSP3 inh 56
COc1ccc(CNC2=CC(=O)CC(C)(C)C2)cc1	Autofluor counter 24712
CCCCN1C(=O)c2ccc(C(=O)NCc3ccco3)cc2C1=O	none
O=C(CSc1ncn(-c2ccccc2)n1)NCc1ccccc1	Autofluor counter 23754, BoNT A protease inconclusive
CCN(CC)C(=O)CSc1nc2c(sc(=S)n2CC)c(=O)n1-c1ccccc1	Autofluor counter 22153, BoNT A protease inconclusive
CCOC(=O)CSc1nc(N)c(C#N)c(CC(C)C)c1C#N	Autofluor counter 21729, BoNT A protease inconclusive
N#C/C(=C\c1cccc(O)c1)C(=O)N1CCCCC1	BoNT-F LC inh 47.2
CC(=O)Oc1ccccc1/C=C/c1nc2ccccc2c(=O)o1	none
Cc1ccc(OCCSc2nc3ccccc3n2CCC(=O)O)c(C(C)C)c1	none (no result: DUSP3 inh)
Cc1cccc(OCc2n[nH]c(=S)o2)c1	Autofluor counter 24801
CCOC(=O)C1C(=O)NC(N2CCOCC2)=NC1c1ccco1 (stereo not drawn)	none
COc1cccc(CC(=O)NC2CCCN(Cc3ccc(Cl)cc3)C2)c1 (stereo not drawn)	BoNT-F LC inh inconclusive, DUSP3 inh 53.3
Cc1c(Cc2c(C)n(C)n(-c3ccccc3)c2=O)c(=O)n(-c2ccccc2)n1C	none
CC1(C(=O)O)CCCN(C(=O)c2cc3ccccc3s2)C1 (stereo not drawn)	none (no result: MazEF act, DUSP3 inh)
COc1ccc(S(=O)(=O)NCc2cccs2)cc1	Autofluor counter 21782
CC(=O)N/C(=C\c1ccccc1)C(=O)OCC(=O)Nc1cc(S(=O)(=O)N(C)C)ccc1Cl	none (no result: DUSP3 inh)
CCOC(=O)CSc1nc(C)c(C(C)=O)cc1C#N	Autofluor counter 23558
CCOc1cc(S(=O)(=O)N2CCCCC2)ccc1F	Autofluor counter 22074
